Measured values taken from PubChem BioAssay (NCATS).
Records with an inconclusive call do not appear. Activity calls are given as the source filed them. Calls follow the shape of the dose curve; as a rule, active = well fitted inhibition curve with a large enough effect; inconclusive = small, poorly fitted or top-dose-only effect; inactive = flat fitted curve, though single readings scatter.

Experiments:
Assay in all cases: qHTS profiling for inhibitors of Plasmodium falciparum proliferation (AID 504749); also: nearly all actives have a fitted effect of over 60% in size
Details in all cases: P. falciparum in erythrocytes, SYBR Green DNA, 72 h; series mostly up to 28.7 µM
CP238 = tested on: CP238
How it was run: (§1)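 Infected RBCs, 0.3% parasitemia/2.5% Hct final; cpd 72 h, 37 C, 5% CO2; lysis buffer with saponin/triton/SYBR Green I, o/n RT dark; FI 485/535; norm. to artemisinin (0.29 uM) and DMSO.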

CP247 = tested on: CP247
How it was run: as §1

CP250 = tested on: CP250
How it was run: as §1

CP252 = tested on: CP252
How it was run: as §1

CP256 = tested on: CP256
How it was run: as §1

CP260 = tested on: CP260
How it was run: as §1

CP262 = tested on: CP262
How it was run: as §1

CP265 = tested on: CP265
How it was run: as §1

CP266 = tested on: CP266
How it was run: as §1

CP268 = tested on: CP268
How it was run: as §1

CP269 = tested on: CP269
How it was run: as §1

CP286 = tested on: CP286
How it was run: as §1

CP291 = tested on: CP291
How it was run: as §1

CP297 = tested on: CP297
How it was run: as §1

CP305 = tested on: CP305
How it was run: as §1

CP315 = tested on: CP315
How it was run: as §1

CP325 = tested on: CP325
How it was run: as §1

CP329 = tested on: CP329
How it was run: as §1

CP335 = tested on: CP335
How it was run: as §1

DFO2036 = tested on: DFO2036
How it was run: as §1

Measured: Potency
Potency is read from the fitted curve at half-maximal effect.

CNC(C)(C)Cc1ccccc1
inactive: all assays above

CCC1(c2ccccc2)C(=O)N(COC)C(=O)N(COC)C1=O
inactive: all assays above

C[C@](O)(CS(=O)(=O)c1ccc(F)cc1)C(=O)Nc1ccc(C#N)c(C(F)(F)F)c1
inactive: all assays above

CN1C(=O)COc2c(C(=O)NC3CN4CCC3CC4)cc(Cl)cc21 (stereo unspecified)
inactive: all assays above

COP(=S)(OC)Oc1ccc(SC)c(C)c1
not listed: CP291
inactive: all other assays above

CN1C[C@H](C(=O)N[C@]2(C)O[C@@]3(O)[C@@H]4CCCN4C(=O)[C@H](Cc4ccccc4)N3C2=O)C=C2c3cccc4[nH]cc(c34)C[C@H]21
active: CP238 1.41 µM | CP247 3.55 µM | CP250 3.16 µM | CP252 1 µM | CP256 4.47 µM | CP260 0.282 µM | CP262 9.53 µM | CP265 0.631 µM | CP268 6.75 µM | CP269 4.26 µM | CP286 891 nM | CP291 9.53 µM | CP297 3.38 µM | CP305 6.75 µM | CP315 12 µM | CP325 6.75 µM | CP329 15.1 µM | CP335 675 nM | DFO2036 1.26 µM

O=C(O)CCCc1ccc(N(CCCl)CCCl)cc1
not listed: CP250
inactive: all other assays above

CN1CCC(O)(c2ccc(F)cc2)C(C(=O)c2ccc(F)cc2)C1 (stereo unspecified)
not listed: CP260
inactive: all other assays above

COC(=O)C(c1ccccc1)C1CCCCN1 (stereo unspecified)
not listed: CP262 | CP291
inactive: all other assays above

Cc1nnc2n1-c1ccc(Cl)cc1C(c1ccccc1)=NC2
not listed: CP256 | CP335
inactive: all other assays above

O=C1c2ccccc2C(=O)C1C(=O)C(c1ccccc1)c1ccccc1
not listed: CP260
inactive: all other assays above

CCOC(=O)CC(SP(=S)(OC)OC)C(=O)OCC (stereo unspecified)
not listed: CP266
inactive: all other assays above

CC(C)(C)NCC(O)c1cc(Cl)c(N)c(C(F)(F)F)c1 (stereo unspecified)
inactive: CP266 | CP315 | CP329
active: CP238 8.91 µM | CP247 10 µM | CP250 10 µM | CP252 8.91 µM | CP256 11.2 µM | CP260 12.6 µM | CP265 8.91 µM | CP297 15.1 µM | DFO2036 5.01 µM

COc1ccc2c(c1)C13CCCC[C@@H]1C(C2)N(C)CC3 (stereo partly specified)
active: CP260 11.2 µM
not listed: CP256 | CP265 | CP268 | CP269 | CP291 | CP335
inactive: all other assays above
